Results from PubChem BioAssay AID1159580 (chemical genetic matrix, 2015).
“And” between values parts separate entries of the source, which are not always exact repeats. Equal values may be shown once. The campaign covered roughly 5,500 compounds. About 2,000 (36%) were called active. About 18% were inconclusive and are not listed. No stated cut-off is given here; in the data, active means normalized growth mostly below about 0.91 (no sharp cut-off); inconclusive means no clear call, values can overlap the other calls; inactive means mostly above about 0.92. Some of the results follow.

Test: chemical genetic growth profiling, strain panel (AID 1159580);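 further: tested at 20 µM; growth read once vehicle control cultures reached saturation at 30 °C; 1 = growth at the plate median or of vehicle wells; lower values mean less growth of the strain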
Settings: S. cerevisiae deletion strains, growth OD

Measured: normalized growth

Cn1c(=O)[nH]c(=O)c2[nH]cnc21
inactive: locus YAL013W, strain DEP1, hits give low values 0.993 | locus YAL021C, strain ccr4, hits give low values 0.997 | locus YAL026C, strain drs2, hits give low values 0.989 | locus YAL030W, strain snc1, hits give low values 0.995 | locus YBL061C, strain skt5, hits give low values 1.01 | locus YBR009C, strain hhf1, hits give low values 0.999 | locus YBR021W, strain FUR4, hits give low values 0.991 | locus YBR023C, strain chs3, hits give low values 0.985 | locus YBR171W, strain sec66, hits give low values 0.982 | locus YBR229C, strain ROT2, hits give low values 0.987 | locus YBR231C, strain swc5, hits give low values 0.993 | locus YBR279W, strain paf1, hits give low values 0.988 | locus YCL011C, strain gbp2, hits give low values 1 | locus YCL016C, strain dcc1, hits give low values 0.987 | locus YCL029C, strain bik1, hits give low values 0.971 | locus YCL061C, strain MRC1, hits give low values 0.981 | locus YCL069W, strain vba3, hits give low values 0.999 | locus YCR088W, strain abp1, hits give low values 0.988 | locus YDL005C, strain med2, hits give low values 0.966 | locus YDL035C, strain GPR1, hits give low values 1 | locus YDL040C, strain nat1, hits give low values 0.99 | locus YDL074C, strain BRE1, hits give low values 1.01 | locus YDL101C, strain DUN1, hits give low values 0.984 | locus YDL134C, strain PPH21, hits give low values 0.999 | locus YDL185W, strain tfp1, hits give low values 0.955 | locus YDL192W, strain arf1, hits give low values 0.981 | locus YDR001C, strain nth1, hits give low values 0.996 | locus YDR069C, strain doa4, hits give low values 0.971 | locus YDR101C, strain arx1, hits give low values 0.981 | locus YDR137W, strain rgp1, hits give low values 0.979 | locus YDR150W, strain NUM1, hits give low values 0.994 | locus YDR159W, strain sac3, hits give low values 0.956 | locus YDR162C, strain NBP2, hits give low values 0.988 | locus YDR195W, strain ref2 1 | locus YDR297W, strain sur2, hits give low values 1 | locus YDR318W, strain mcm21, hits give low values 0.98 | locus YDR334W, strain swr1, hits give low values 1.01 | locus YDR335W, strain msn5, hits give low values 0.997 | locus YDR388W, hits give low values 0.966 | locus YDR392W, strain spt3, hits give low values 0.941 | locus YDR502C, strain sam2, hits give low values 0.982 | locus YEL003W, strain gim4, hits give low values 1 | locus YEL037C, strain rad23, hits give low values 1 | locus YEL061C, strain CIN8 (second series), hits give low values 0.999 | locus YEL061C, strain CIN8, hits give low values 0.994 | locus YER015W, strain faa2, hits give low values 0.996 | locus YER016W, strain bim1, hits give low values 1.01 | locus YER110C, hits give low values 0.969 | locus YER111C, strain swi4, hits give low values 1 | locus YER155C, strain BEM2 (second series), hits give low values 0.981 | locus YER155C, strain BEM2, hits give low values 0.989 | locus YER167W, strain BCK2, hits give low values 0.975 | locus YFR010W, strain ubp6, hits give low values 1 | locus YGL078C, strain dbp3, hits give low values 0.969 | locus YGL086W, strain mad1, hits give low values 0.977 | locus YGL167C, strain pmr1, hits give low values 1 | locus YGL173C, strain kem1, hits give low values 0.991 | locus YGL227W, strain vid30, hits give low values 0.999 | locus YGL240W, strain doc1, hits give low values 0.969 | locus YGL248W, strain PDE1, hits give low values 0.983 | locus YGL253W, strain hxk2, hits give low values 0.975 | locus YGR078C, strain PAC10, hits give low values 0.996 | locus YGR135W, strain pre9, hits give low values 0.977 | locus YGR229C, strain SMI1, hits give low values 0.993 | locus YGR252W, strain gcn5, hits give low values 1.06 | locus YHR013C, strain ard1, hits give low values 0.975 | locus YHR027C, strain rpn1, hits give low values 0.983 | locus YHR030C, strain SLT2, hits give low values 0.981 and 0.987 | locus YHR079C, strain IRE1 (second series), hits give low values 0.97 | locus YHR079C, strain IRE1, hits give low values 0.984 | locus YHR094C, strain hxt1, hits give low values 0.977 | locus YHR129C, strain ARP1, hits give low values 0.994 | locus YHR142W, strain chs7, hits give low values 1 | locus YHR200W, strain rpn10, hits give low values 0.968 | locus YIL066C, strain RNR3, hits give low values 0.988 | locus YIL073C, strain SPO22, hits give low values 0.935 | locus YIL125W, strain kgd1, hits give low values 0.971 | locus YIR030C, strain dcg1, hits give low values 0.967 | locus YJL092W, strain hpr5, hits give low values 0.996 | locus YJL095W, strain BCK1 (second series), hits give low values 0.999 | locus YJL095W, strain BCK1, hits give low values 0.977 and 0.976 | locus YJL115W, strain asf1, hits give low values 0.973 | locus YJL129C, strain trk1, hits give low values 0.968 | locus YJL134W, strain LCB3, hits give low values 0.987 | locus YJL154C, strain vps35, hits give low values 0.998 | locus YJL164C, strain tpk1, hits give low values 1.01 | locus YJL166W, strain qcr8, hits give low values 1 | locus YJL168C, strain set2, hits give low values 0.973 | locus YJL187C, strain SWE1 (second series), hits give low values 0.987 | locus YJR043C, strain POL32, hits give low values 1 | locus YJR066W, strain TOR1, hits give low values 0.911
